# A selection: hits, their analogues and other compounds. The true share with any hit is near 19%.
# DT40 TDP1 CPT: qHTS for Inhibitors of human tyrosyl-DNA phosphodiesterase 1 (TDP1): qHTS in cells in presence of CPT; chicken DT40 Tdp1-/-;hTDP1 cells + 20 nM CPT, ATP luminescence, 48 h; Potency, µM (top dose mostly 46.2 µM), without a hit: at the top dose activity change, negative = growth inhibition, most hits filed as inhibitors; hit rate 12% among 420,000; AID 686979, 2013; note: nearly all actives have a fitted effect of over 55% in size
#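 Chicken DT40 Tdp1-/- cells stably complemented with human TDP1 were seeded at 400 cells/well in medium containing 20 nM camptothecin, exposed to pin-transferred compounds, and grown at 37 °C for at least 48 hr. Viability was read as ATP luminescence.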
# DT40 TDP1 no CPT: qHTS for Inhibitors of human tyrosyl-DNA phosphodiesterase 1 (TDP1): qHTS in cells in absence of CPT | Potency, µM (series often up to 46.2 µM), without a hit: at the highest dose activity change, negative = growth inhibition, hits mostly inhibitors | DT40 Tdp1-/- hTDP1 cells, no CPT, ATP luminescence, 48 h | hit rate 15% among 420,000 | AID 686978, 2013; note: nearly all actives have a fitted effect of over 55% in size
#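 Compound effects on proliferation are scored in DT40 Tdp1-/-;hTDP1 cells in the absence of CPT. ATP levels (CellTiter-Glo luminescence) are recorded after a ≥48 hr, 37 °C incubation.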
# RORg inh: qHTS for inhibitors of ROR gamma transcriptional activity; Nuclear receptor ROR-gamma (Mus musculus), P51450; Drosophila S2 Gal4-RORgamma UAS-luciferase reporter, 20 h; Potency, µM (series often up to 53.6 µM), for the others: at the highest dose activity change, negative = inhibition, hits mostly inhibitors; hit rate 5.4% among 310,000; note: nearly all actives have a fitted effect of over 60% in size
# Target sequence (P51450 whole entry, looked up, the tested form may be a part): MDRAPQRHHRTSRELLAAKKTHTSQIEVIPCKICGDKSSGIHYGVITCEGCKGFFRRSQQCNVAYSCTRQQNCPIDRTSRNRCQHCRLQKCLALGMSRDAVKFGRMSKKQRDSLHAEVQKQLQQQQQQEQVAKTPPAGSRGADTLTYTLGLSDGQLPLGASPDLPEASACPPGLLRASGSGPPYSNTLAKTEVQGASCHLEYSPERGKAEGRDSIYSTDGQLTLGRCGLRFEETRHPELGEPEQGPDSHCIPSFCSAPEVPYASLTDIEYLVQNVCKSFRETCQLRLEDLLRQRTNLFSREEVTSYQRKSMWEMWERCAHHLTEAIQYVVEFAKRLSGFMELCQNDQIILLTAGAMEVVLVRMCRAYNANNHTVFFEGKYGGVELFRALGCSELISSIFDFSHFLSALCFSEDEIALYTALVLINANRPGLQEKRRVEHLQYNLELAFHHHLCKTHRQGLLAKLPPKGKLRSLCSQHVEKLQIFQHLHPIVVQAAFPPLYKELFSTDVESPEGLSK
#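 Luciferase reporter read in Schneider cells carrying Gal4-RORγ (mouse) and UAS-Photinus luciferase; cells given compound 1 h before 700 uM copper sulfate induction, then incubated 20 h at ambient temperature.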
# TDP1 inh: qHTS Assay for Inhibitors of Tyrosyl-DNA Phosphodiesterase (TDP1); recombinant TDP1, AlphaScreen DNA substrate cleavage; Potency, µM (highest dose often 130 µM), for the others: top-dose activity change, negative = inhibition, usual class: inhibitors; hit rate 0.28% among 350,000; AID 485290, 2010; note: nearly all actives have a fitted effect of over 40% in size
#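 Recombinant human Tdp1 (E. coli-expressed, 1 nM final) preincubated with compounds 15 min at room temperature, then 5'-biotin/3'-phosphotyrosine-FITC DNA substrate (15 nM final) added for 5 min. AlphaScreen beads (10 ug/ml final) added 10 min; cleavage lowers signal.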
# VP16 counter: VP16 counterscreen qHTS for inhibitors of ROR gamma transcriptional activity; Drosophila S2 Gal4-VP16 UAS-luciferase, luminescence, 20 h; Potency, µM (series often up to 53.6 µM), for inactives: top-dose activity, negative = inhibition, usual class: inhibitors; hit rate 3.5% among 310,000;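 note: Gal4-VP16 expression switched on by copper sulfate through the metallothionein promoter; nearly all actives have a fitted effect of over 50% in size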
# * marks the source's active call; other numbers are inactive results; ? = inconclusive; · = no result given; [ ] = another dose, or the depositor's remark. Calls come from the whole dose curve; as a rule, active = well fitted curve in the direction sought with a large enough effect; inconclusive = small, poorly fitted or top-dose-only effect, or another doubt; inactive = no such curve, though single readings can be large; an effect the other way counts as inactive or inconclusive. % is set by controls: 0 for no effect and ±100 for the full control effect; potency is the fitted concentration of half-maximal effect.
SMILES,DT40 TDP1 CPT,DT40 TDP1 no CPT,RORg inh,TDP1 inh,VP16 counter
CCOC(=O)CC1C(=O)NCCN1C(=S)NC(=O)c1ccc(C)c(Br)c1 (configuration not stated),5.8µM*,5.2µM*,·,·,·
COc1ccccc1CNC(=O)C[C@@H]1C[C@H]2c3cc(N(C)C)ccc3O[C@H]2[C@H](CO)O1,2%,?,·,·,·
CN1CCN(CCCNC(=O)c2cc3c(=O)n(C)c4ccccc4c3s2)CC1,8.2µM*,12µM*,-34%,0%,3%
O=C1Cc2cccc(=O)c(O)c2C(=O)O1,4%,11%,·,·,·
O=C(NCc1ccco1)c1ccc2c(c1)N(Cc1ccc(F)cc1)C(=O)c1ccccc1S2(=O)=O,?,15µM*,·,2%,·
CC(C(Sc1ccccc1N)c1ccccc1)[N+](=O)[O-] (configuration not stated),3.7µM*,3.7µM*,?,7%,?
COc1ccc(-c2nc3sc(CCNC(=O)Cc4ccccc4)c(C)n3n2)cc1,15µM*,21µM*,·,-5%,·
S=C1NC2(CCCCC2)N=C1c1ccccc1,?,?,3.2µM*,3%,3.5µM*
CCOC(=O)C1(C)CCCN(C(=O)c2ccc3snnc3c2)C1 (configuration not stated),-27%,-5%,·,·,·
O=C(N/N=C/c1cccc(O)c1)c1ccc(COc2cccc3cccnc23)cc1,-30%,?,45%,3%,-4%
Cc1ccccc1CNC(=O)c1ccccc1SCC(=O)NCc1ccco1,?,?,·,1%,·
COc1ccc(N2CCN(C(=O)CC34CC5CC(CC(C5)C3)C4)CC2)c([N+](=O)[O-])c1,21µM*,16µM*,?,0%,?
S=C1NC2=C(CCCC2=C2SCCCS2)C(c2ccccc2)N1 (configuration not stated),?,?,?,5%,7.9µM*
O=C(c1cc(-c2ccc(Br)cc2)n[nH]1)N1CCN(S(=O)(=O)c2ccc(Br)cc2)CC1,15µM*,16µM*,·,7%,·
CCN1CCN(C2=C(NS(=O)(=O)c3ccc(Br)cc3)C(=O)c3ccccc3C2=O)CC1,21µM*,23µM*,?,9%,?
O=C(CN(c1ccccc1)S(=O)(=O)c1ccccc1)NCCSCc1ccco1,-19%,-27%,5%,28µM*,-1%
COc1ccc(C(CCN)Cc2ccccc2)cc1 (configuration not stated),29µM*,21µM*,-5%,5%,21%[10 µM]
COc1cc(C(=S)N2CCOCC2)cc(OC)c1OS(=O)(=O)c1ccc(NC(C)=O)cc1,-17%,-24%,4%,4%,-2%
NC(=O)c1ccc[n+](CCC[n+]2cccc(C(N)=O)c2)c1,1%,-1%,-7%,-2%,0%
O=C(c1ccccc1Cl)N(Cc1ccco1)c1ccccn1,?,?,·,-4%,·
CCOC(=O)c1ccc(NC(=O)N2CCN(C3CCCCC3)CC2)cc1,-9%,-2%,-25%,-2%,2%
Cc1cc2ccccc2cc(C)c1=O,-3%,2%,-19%,0%,-9%
O=C(NCc1ccc(Cl)cc1Cl)c1cccc(N2CCCS2(=O)=O)c1,16µM*,?,·,3%,·
CCOc1c(CNCCSc2nnnn2C)cccc1OC,-2%,5%,·,8%,·
O=C(CNC(=O)C1CCCCC1)NNC(=O)c1ccc(Cl)cc1Cl,13%,2%,-20%,1%,-1%
COc1ccc(-c2cn(CCCOCc3ccccc3)nn2)cc1,?,?,-59%,·,-5%
O=C(N/N=C\c1ccc(Sc2ccccn2)o1)c1cccc(F)c1,2%,-7%,10µM*,5%,-15%

# Assay outcomes (PubChem BioAssay)
